Drawing on PubChem BioAssay (Tox21), this text covers Potency, outcome and activation for 9 molecules.

Several values for one entry are separate records, joined by “and”; a condition that tells them apart may be missing. Identical values can stand only once. Records with an inconclusive call do not appear. Some compounds were tested as several samples or in several runs, with calls that do not always agree. Activity calls are given as the source filed them. Unless noted, calls come from the whole dose curve; as a rule, active = well fitted curve in the direction sought with a large enough effect in the repeat runs; inconclusive = weak or mixed curves; inactive = no such curve, though single readings can be large; an effect the other way counts as inactive or inconclusive.

The nature of experiment [1]: qHTS assay to identify small molecule agonists of the vitamin D receptor (VDR) signaling pathway - cell viability counter screen (AID 743224). Note: % is set by controls: 0 for no effect and ±100 for the full control effect; nearly all actives have a fitted effect of over 50% in size. The method in brief:
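Plated VDR-bla cells (4 h, 37C) received compound, incubated 16 h, then LiveBLAzer substrate 2 h RT; CellTiter-Glo added afterwards, luminescence read at 30 min.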
For orientation: qHTS replaces the single test concentration by a dilution series.

Experiment [2] in a line: qHTS assay to identify small molecule antagonists of the vitamin D receptor (VDR) signaling pathway - cell viability counter screen (AID 743225). Note: % is set by controls: 0 for no effect and ±100 for the full control effect; nearly all actives have a fitted effect of over 50% in size. The method in brief:
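Cells (VDR-UAS-bla HEK 293T) are plated, rested 4 h at 37C, dosed with compound and 3 nM final 1-alpha,25-dihydroxy vitamin D3, and incubated 16 h. Viability is taken from CellTiter-Glo luminescence in the reporter wells.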

Experiment [3] can be described thus: qHTS assay to identify small molecule agonists of the NFkB signaling pathway (AID 1159509; active = well fitted curve in the direction sought with a large enough effect in the signal ratio in the repeat runs, not every such curve was filed as active; the % refers to the signal ratio; note: % is set by controls: 0 for no effect and ±100 for the full control effect). An outline of the steps:
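After overnight attachment, reporter cells received test compounds, DMSO or positive controls and were incubated 5 hr at 37 C. FRET substrate was then added for 1.5 hr at room temperature before dual-emission fluorescence reading.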

A short description of experiment [4]: qHTS assay to identify small molecule agonists of the NFkB signaling pathway - cell viability counter screen (AID 1159515; calls by dose curve; note: % is set by controls: 0 for no effect and ±100 for the full control effect; nearly all actives have a fitted effect of over 55% in size). The method in brief: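 Using the same wells as the NFkB reporter read, ME-180 NFkB-bla cells given compounds for 5 hr were assessed for viability via CellTiter-Glo, with luminescence taken after a 30 min room-temperature incubation.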
Experiment [5] is described as follows: qHTS assay to identify small molecule agonists of the endoplasmic reticulum stress response signaling pathway (AID 1159516; active = well fitted activation curve with a large enough effect in the signal ratio in the repeat runs, not every such curve was filed as active; the % refers to the signal ratio; note: % is set by controls: 0 for no effect and ±100 for the full control effect). The method in brief:
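An ESRE-bla HeLa cell assay: compounds were pin-transferred from DMSO onto overnight-plated cells and left 5 hr at 37 C. Substrate was then loaded for 2 hr at room temperature before reading fluorescence at 460 nm and 530 nm.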

The nature of experiment [6]: qHTS assay to identify small molecule agonists of the endoplasmic reticulum stress response signaling pathway - cell viability counter screen (AID 1159517; calls by dose curve;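 note: HeLa cells carrying an ER stress response element beta-lactamase reporter; % is set by controls: 0 for no effect and ±100 for the full control effect; nearly all actives have a fitted effect of over 50% in size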). An outline of the steps: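 Counter-screen wells were identical to the reporter wells. Cells were plated at 1,500 per well and dosed for 5 hr, then read for luminescence 30 min after CellTiter-Glo addition.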
Experiment [7] in a line: qHTS assay to identify small molecule antagonists of the retinoid-related orphan receptor gamma (ROR-gamma) signaling pathway - cell viability counter screen (AID 1159520). Note: % is set by controls: 0 for no effect and ±100 for the full control effect; nearly all actives have a fitted effect of over 50% in size. The method in brief:
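Tet-on ROR gamma CHO cells were given compounds for 2 hr, then doxycycline hyclate at 1 uM final, and incubated 16 hr at 37 C. Viability was measured as ATP content by CellTiter-Glo luminescence.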

In experiment [8] the target is Nuclear receptor ROR-gamma (Homo sapiens) (UniProt P51449). As to the kind of experiment: qHTS assay to identify small molecule antagonists of the retinoid-related orphan receptor gamma (ROR-gamma) signaling pathway (AID 1159521; note: nearly all actives have a fitted effect of over 50% in size; note: potency is the fitted concentration of half-maximal effect). The method in brief:
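RORγ antagonism is scored from reduced reporter luminescence in Tet-on CHO cells. Induction used 1 uM final doxycycline hyclate for 16 h at 37 C, following a 2 h compound exposure.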

Experiment [9] in a line: qHTS assay to identify small molecule agonists of the AP-1 signaling pathway - cell viability counter screen (AID 1159525; calls by dose curve; note: nearly all actives have a fitted effect of over 55% in size). The method in brief:
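AP-1-bla ME-180 cells in Opti-MEM with 0.5% dialyzed FBS, compound exposure 5 h at 37 C in 15-point titration. Viability read in the same wells as ATP content by CellTiter-Glo luminescence, normalised to tetra-n-octylammonium bromide and DMSO controls.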

The nature of experiment [10]: qHTS assay to identify small molecule agonists of the AP-1 signaling pathway (AID 1159526; calls by dose curve; note: % is set by controls: 0 for no effect and ±100 for the full control effect).
The target in experiment [11] is Retinoic acid receptor RXR-alpha (Homo sapiens) (UniProt P19793). Description: qHTS assay to identify small molecule agonists of the RXR signaling pathway (AID 1159527; calls by dose curve; note: % is set by controls: 0 for no effect and ±100 for the full control effect; nearly all actives have a fitted effect of over 35% in size). The method in brief:
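qHTS of the Tox21 10K library in GeneBLAzer RXR-alpha HEK 293T cells carrying a beta-lactamase reporter […]; 16 hr treatment, 9-cis retinoic acid as agonist control, FRET read-out.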

The nature of experiment [12]: qHTS assay to identify small molecule agonists of the RXR signaling pathway - cell viability counter screen (AID 1159529). The method in brief: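 Cell viability is measured by CellTiter-Glo luminescence, 30 min at room temperature, in wells already read for beta-lactamase. Engineered HEK 293T cells (RXR-alpha-UAS-bla) are dosed 16 hr at 37 C. Tetraoctyl ammonium bromide serves as positive control.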

Experiment [13] in a line: qHTS assay to identify small molecule antagonists of the retinoid acid receptor (RAR) signaling pathway - cell viability counter screen (AID 1159551). Note: % is set by controls: 0 for no effect and ±100 for the full control effect; nearly all actives have a fitted effect of over 35% in size. The method in brief:
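Retinol-stimulated (1 uM final) C3RL4 cells, compound 6 h, 37 C; readout CellTiter-Glo luminescence (ATP) after 30 min RT incubation.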

Experiment [14] can be described thus: qHTS assay to identify small molecule antagonists of the retinoic acid receptor (RAR) signaling pathway (AID 1159552). An outline of the steps:
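Quantitative HTS in C3RL4 RARE-luciferase reporter cells. Compounds were added with 1 uM (final) retinol; luminescence was read after 6 hr.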

Experiment [15] can be described thus: qHTS assay to identify small molecule agonists of the retinoic acid receptor (RAR) signaling pathway (AID 1159553). Note: % is set by controls: 0 for no effect and ±100 for the full control effect. The note with it: C3RL4 RARE luciferase reporter, agonist, 6 h. An outline of the steps:
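Reporter readout comes from luciferase under RARE control in C3RL4 cells; compound exposure lasts 6 hr at 37 C in 5% CO2, and luminescence is recorded following a 30 min room-temperature incubation with reagent.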

[16] abbreviates: activation: at 73.3 µM (top of the series) unless noted.

Retinoic acid receptor RXR-alpha (Homo sapiens), sequence (P19793 whole entry, looked up): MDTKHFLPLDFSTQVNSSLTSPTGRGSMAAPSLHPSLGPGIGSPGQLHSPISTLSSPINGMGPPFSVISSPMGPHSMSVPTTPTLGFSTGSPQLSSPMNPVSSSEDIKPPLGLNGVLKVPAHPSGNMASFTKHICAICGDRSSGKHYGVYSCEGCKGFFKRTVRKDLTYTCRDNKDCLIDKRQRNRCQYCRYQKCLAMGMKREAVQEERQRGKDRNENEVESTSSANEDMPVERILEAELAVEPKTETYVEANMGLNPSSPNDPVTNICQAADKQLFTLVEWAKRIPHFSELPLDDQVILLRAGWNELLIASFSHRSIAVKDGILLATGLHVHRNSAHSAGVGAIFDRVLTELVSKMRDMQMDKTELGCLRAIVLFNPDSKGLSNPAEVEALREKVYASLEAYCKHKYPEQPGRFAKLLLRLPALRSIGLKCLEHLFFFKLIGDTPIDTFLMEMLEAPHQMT

In the case of `CC(C)C(=O)OCC(C)(C)C(OC(=O)C(C)C)C(C)C` (stereo not given), the Potency entry in [1], in experiment [2], in [4], in experiment [6], in experiment [7] and in [8] was “inactive” throughout. Besides, the Potency entry in experiment [9], in experiment [11], in experiment [12], in experiment [13], in experiment [14] and in [15] (setting [16]) was “inactive” in each case. In addition, the outcome in experiment [3], in experiment [5] and in [10] was inactive.

As for `Cc1ccccc1[N+](=O)[O-]`, the Potency entry in experiment [1], in [2], in [4], in experiment [6], in [7] and in [8] was “inactive” in each case. Also, the Potency entry in experiment [9], in experiment [11], in experiment [12] and in experiment [14] was “inactive” each time. The molecule was called inactive in experiment [3], in [5] and in experiment [10]. The figures for the activation in experiment [15] (setting [16]) and in experiment [15] (at 73.3 µM (top of the series)) were 0.464% [at 94.8 µM] (active) and 1.75% (inactive), respectively.

As for `CCOP(=S)(OCC)O/N=C(\C#N)c1ccccc1`, the Potency result in experiment [1], in experiment [2], in experiment [4], in experiment [6], in experiment [7] and in [8] was “inactive” throughout. For the same molecule, the Potency result in experiment [9], in [11], in [12], in experiment [13], in experiment [14] and in experiment [15] (setting [16]) was “inactive” throughout. Further, the outcome in [3] and in experiment [5] was inactive.

For the molecule `C1=Cc2cccc3cccc1c23`, the Potency entry in experiment [1], in experiment [2], in experiment [4], in [6], in experiment [7] and in [8] was “inactive” throughout. Further, the Potency result in experiment [9], in [11], in [12], in [14] and in [15] (setting [16]) was “inactive” in each case. The result in experiment [3], in experiment [5] and in [10] was inactive.

Take `CCC(C)c1cc([N+](=O)[O-])cc([N+](=O)[O-])c1O` (stereo not given): the Potency result in experiment [1], in experiment [2], in experiment [4], in [6], in experiment [7] and in experiment [9] was “inactive” each time. For the same molecule, the Potency result in experiment [11], in experiment [12], in experiment [14] and in experiment [15] (setting [16]) was “inactive” throughout. Also, the outcome in experiment [3], in [5] and in experiment [10] was inactive. Also, the Potency result in experiment [8] was “inactive and 7.7 µM (active)”.

`c1ccc(N=Nc2ccccc2)cc1`: the Potency result in experiment [1], in experiment [2], in experiment [4], in experiment [6], in experiment [7] and in experiment [8] was “inactive” in each case. For the same molecule, the Potency result in [9], in experiment [11], in experiment [12], in experiment [14] and in experiment [15] (setting [16]) was “inactive” in each case. For the same molecule, the molecule was classed as inactive in experiment [3], in experiment [5] and in [10].

On to `Nn1cnnc1`, for which the Potency entry in [1], in experiment [2], in [4], in [6], in [7] and in experiment [8] was “inactive” in each case. Also, the Potency result in experiment [9], in experiment [11], in experiment [12], in experiment [14] and in experiment [15] (setting [16]) was “inactive” each time. Moreover, the outcome in [3], in experiment [5] and in experiment [10] was inactive.

Consider `Cc1ccc(OP(=O)(Oc2ccc(C)cc2)Oc2ccc(C)cc2)cc1`, for which the Potency entry in experiment [1], in experiment [2], in experiment [4], in [6], in [7] and in [9] was “inactive” in each case. Besides, the Potency entry in experiment [12], in experiment [14] and in [15] (setting [16]) was “inactive” throughout. In addition, the result in [3], in [5] and in experiment [10] was inactive. Further, the Potency in experiment [8] is 12.2 µM (active).

Take `C[C@]12CCC(=O)C(O)=C1CC[C@@H]1[C@@H]2CC[C@]2(C)C(=O)CC[C@@H]12`: the Potency entry in experiment [1], in experiment [2], in experiment [4], in [6], in experiment [7] and in experiment [9] was “inactive” each time. Besides, the Potency result in experiment [11] and in [13] was “inactive” throughout. Further, the result in experiment [3], in experiment [5] and in [10] was inactive. In addition, the Potency in experiment [8] was 27.3 µM (active) and inactive.
